Drawing on PubChem BioAssay (NCI), this text covers growth inhibition for ten compounds.

The nature of experiment [1]: NCI Yeast Anticancer Drug Screen. Data for the rad50 strain (AID 155).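 Also: 0% = growth of vehicle-only cultures of the same strain.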 The settings on record: S. cerevisiae rad50 strain growth inhibition, hits give high values. The method, boiled down:
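DNA repair mutant yeast, compound exposure, growth read-out; inhibition is taken relative to vehicle.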

Experiment [2] in a line: NCI Yeast Anticancer Drug Screen. Data for the mec2-1 strain (AID 157). The following applies: S. cerevisiae mec2-1 strain, hits give high values. The method in brief: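 Each compound was tested on mec2-1 yeast, a strain altered in DNA damage repair or cell cycle control. Growth inhibition is reported relative to vehicle.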
Experiment [3] in a line: NCI Yeast Anticancer Drug Screen. Data for the sgs1 mgt1 strain (AID 161).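 Also: 0% = growth of cultures given vehicle only.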 The settings on record: S. cerevisiae sgs1 mgt1 strain, hits give high values. The method in brief: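 Genetically altered yeast, compound exposure, growth inhibition relative to vehicle.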
Experiment [4] in a line: NCI Yeast Anticancer Drug Screen. Data for the cln2 rad14 strain (AID 165).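 Also: 0% = growth equal to vehicle treated cultures.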 The settings on record: S. cerevisiae cln2 rad14 strain, hits give high values. The method in brief:
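Test compounds were added to cln2 rad14 yeast cultures; inhibition of growth was then determined by comparison with vehicle treatment.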

Experiment [5] in a line: NCI Yeast Anticancer Drug Screen. Data for the bub3 strain (AID 167). The settings on record: S. cerevisiae bub3 mutant strain, hits give high values. The method in brief:
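In this screen, a yeast mutant lacking normal mitotic checkpoint function is challenged with compound. Relative growth versus vehicle gives the inhibition value.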

Experiment [6] can be described thus: NCI Yeast Anticancer Drug Screen. Data for the mlh1 rad18 strain (AID 175). The following applies: S. cerevisiae mlh1 rad18 strain growth inhibition, hits give high values. The method, boiled down: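 Inhibition values reflect reduced growth of mutant yeast versus vehicle-treated controls following compound exposure; the mutations affect DNA damage repair.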
[7] abbreviates: at 5.0 µM (retest, dose inferred, filed as 0.5).
The mark [8] stands for this setting: at 50.0 µM (retest, dose inferred, filed as 5.0).

The panel holds about 79,000 compounds, 15% with a hit somewhere; the sample as a whole holds those more often. Values without a mark were called inactive. The source made the active and inactive calls. Rule as the data show it: active = growth inhibition above about 70%; inactive = the rest.

Consider `COC(OC)(c1ccccc1)C(I)I`, for which the growth inhibition was 100% (active) in experiment [1] (setting [7]); 100% (active) in experiment [1] (setting [8]); 99% (active) in experiment [1] (at 50.0 µM); 100% (active) in experiment [2] (setting [7]); 100% (active) in experiment [2] (setting [8]); 99.4% (active) in experiment [2] (at 50.0 µM). Also, the growth inhibition is 100% (active) in experiment [3] (setting [7]); 100% (active) in experiment [3] (setting [8]); 99.3% (active) in experiment [3] (at 50.0 µM); 100% (active) in experiment [4] (setting [7]); 99% (active) in experiment [4] (setting [8]); 99.5% (active) in experiment [4] (at 50.0 µM). In addition, the growth inhibition in experiment [5] (setting [7]) is 100% (active); in experiment [5] (setting [8]) it was 100% (active); in experiment [5] (at 50.0 µM), 99.3% (active); in experiment [6] (setting [7]), 100% (active); in experiment [6] (setting [8]) it was 99% (active); in experiment [6] (at 50.0 µM) it was 99.5% (active).
Take `CC(=O)O[C@H]1CC[C@H]2[C@@H]3CCc4cc(O)c(I)cc4[C@H]3CC[C@]12C`: the growth inhibition in experiment [1] (setting [7]) was 12%; in experiment [1] (setting [8]), 84% (active); in experiment [1] (at 50.0 µM), 51.3%; in experiment [2] (setting [7]) it was 0%; in experiment [2] (setting [8]), 58%; in experiment [2] (at 50.0 µM) it was 43.8%. Also, the growth inhibition was 23% in experiment [3] (setting [7]); 93% (active) in experiment [3] (setting [8]); 72.4% (active) in experiment [3] (at 50.0 µM); 21% in experiment [4] (setting [7]); 75% (active) in experiment [4] (setting [8]); 45% in experiment [4] (at 50.0 µM). Besides, the growth inhibition in experiment [5] (setting [7]) is 20%; in experiment [5] (setting [8]), 82% (active); in experiment [5] (at 50.0 µM), 47.5%; in experiment [6] (setting [7]) it was 6%; in experiment [6] (setting [8]), 80% (active); in experiment [6] (at 50.0 µM), 63.4%.
`CCOP(=O)(OCC)/C(=C\NC(=S)N=Nc1c(O)[nH]c2ccccc12)C(=O)OC`: the growth inhibition in experiment [1] (setting [7]) was 29%; in experiment [1] (setting [8]) it was 81% (active); in experiment [1] (at 50.0 µM), 19.6%; in experiment [2] (setting [7]), 4%; in experiment [2] (setting [8]), 89% (active); in experiment [2] (at 50.0 µM), 11.2%. Moreover, the growth inhibition was 6% in experiment [3] (setting [7]); 83% (active) in experiment [3] (setting [8]); 7.85% in experiment [3] (at 50.0 µM); 2% in experiment [4] (setting [7]); 67% in experiment [4] (setting [8]); 46.1% in experiment [4] (at 50.0 µM). For the same compound, the growth inhibition is -8% in experiment [5] (setting [7]); 62% in experiment [5] (setting [8]); 13.8% in experiment [5] (at 50.0 µM); 5% in experiment [6] (setting [7]); 84% (active) in experiment [6] (setting [8]); 14.6% in experiment [6] (at 50.0 µM).
With `Cc1ccc(N=c2cc(-c3ccccc3)oc3ccccc23)c(C)c1`, the growth inhibition in experiment [1] (setting [7]) was 1%; in experiment [1] (setting [8]), 74% (active); in experiment [1] (at 50.0 µM), 3%; in experiment [2] (setting [7]), -11%; in experiment [2] (setting [8]), 48%; in experiment [2] (at 50.0 µM), -12.4%. In addition, the growth inhibition was 3% in experiment [3] (setting [7]); 93% (active) in experiment [3] (setting [8]); 11% in experiment [3] (at 50.0 µM); 5% in experiment [4] (setting [7]); 51% in experiment [4] (setting [8]); 8.1% in experiment [4] (at 50.0 µM). The growth inhibition in experiment [5] (setting [7]) was 11%; in experiment [5] (setting [8]) it was 94% (active); in experiment [5] (at 50.0 µM), 5.6%; in experiment [6] (setting [7]), 4%; in experiment [6] (setting [8]), 94% (active); in experiment [6] (at 50.0 µM) it was 18.6%.
For `CC(C)(C)N/N=C(\C(=O)NC1=C(Cl)C(=O)c2ccccc2C1=O)C1C=CCS1(=O)=O` (stereo not given), the growth inhibition is 7% in experiment [1] (setting [7]); 89% (active) in experiment [1] (setting [8]); 90.2% (active) in experiment [1] (at 50.0 µM); -10% in experiment [2] (setting [7]); 65% in experiment [2] (setting [8]); 72.3% (active) in experiment [2] (at 50.0 µM). Moreover, the growth inhibition in experiment [3] (setting [7]) was -4%; in experiment [3] (setting [8]), 86% (active); in experiment [3] (at 50.0 µM), 68.4%; in experiment [4] (setting [7]), -26%; in experiment [4] (setting [8]), 48%; in experiment [4] (at 50.0 µM), 31.3%. Also, the growth inhibition in experiment [5] (setting [7]) is 0%; in experiment [5] (setting [8]) it was 92% (active); in experiment [5] (at 50.0 µM) it was 84% (active); in experiment [6] (setting [7]), 15%; in experiment [6] (setting [8]), 81% (active); in experiment [6] (at 50.0 µM), 61.5%.
Consider `C=C1C(=O)OC2C1CC1OC2C(C)CCC/C(C)=C\CCC1(C)O` (stereo not given), for which the growth inhibition is 2% in experiment [1] (setting [7]); 8% in experiment [1] (setting [8]); 92.5% (active) in experiment [1] (at 50.0 µM); 2% in experiment [2] (setting [7]); 25% in experiment [2] (setting [8]); 92.8% (active) in experiment [2] (at 50.0 µM). Besides, the growth inhibition is 2% in experiment [3] (setting [7]); 34% in experiment [3] (setting [8]); 94.1% (active) in experiment [3] (at 50.0 µM); -6% in experiment [4] (setting [7]); -8% in experiment [4] (setting [8]); 91.8% (active) in experiment [4] (at 50.0 µM). Moreover, the growth inhibition is -1% in experiment [5] (setting [7]); 8% in experiment [5] (setting [8]); 92.4% (active) in experiment [5] (at 50.0 µM); 1% in experiment [6] (setting [7]); 20% in experiment [6] (setting [8]); 92.6% (active) in experiment [6] (at 50.0 µM).
For `CN(C)c1cc2nc3ccccc3nc2cc1O`, the growth inhibition was 2% in experiment [1] (setting [7]); 46% in experiment [1] (setting [8]); 62.9% in experiment [1] (at 50.0 µM); -1% in experiment [2] (setting [7]); 53% in experiment [2] (setting [8]); 15.6% in experiment [2] (at 50.0 µM). In addition, the growth inhibition was -1% in experiment [3] (setting [7]); 26% in experiment [3] (setting [8]); 34.6% in experiment [3] (at 50.0 µM); -7% in experiment [4] (setting [7]); 34% in experiment [4] (setting [8]); 45.8% in experiment [4] (at 50.0 µM). Besides, the growth inhibition in experiment [5] (setting [7]) was -3%; in experiment [5] (setting [8]), 59%; in experiment [5] (at 50.0 µM), 94.5% (active); in experiment [6] (setting [7]) it was 7%; in experiment [6] (setting [8]) it was 76% (active); in experiment [6] (at 50.0 µM), 81.9% (active).
Turning to `Oc1cc2ccccc2c2ccccc12`, the growth inhibition in experiment [1] (setting [7]) is 0%; in experiment [1] (setting [8]) it was 93% (active); in experiment [1] (at 50.0 µM) it was 99.2% (active); in experiment [2] (setting [7]), 2%; in experiment [2] (setting [8]), 83% (active); in experiment [2] (at 50.0 µM), 99.2% (active). Moreover, the growth inhibition was 4% in experiment [3] (setting [7]); 87% (active) in experiment [3] (setting [8]); 98.9% (active) in experiment [3] (at 50.0 µM); -15% in experiment [4] (setting [7]); 97% (active) in experiment [4] (setting [8]); 98.5% (active) in experiment [4] (at 50.0 µM). Moreover, the growth inhibition in experiment [5] (setting [7]) is 16%; in experiment [5] (setting [8]), 96% (active); in experiment [5] (at 50.0 µM) it was 99.2% (active); in experiment [6] (setting [7]), 6%; in experiment [6] (setting [8]), 93% (active); in experiment [6] (at 50.0 µM), 98.9% (active).
Consider `CCC(=O)OCN1C(=O)C=CC1=O`, for which the growth inhibition was 11% in experiment [1] (setting [7]); 99% (active) in experiment [1] (setting [8]); 99% (active) in experiment [1] (at 50.0 µM); 3% in experiment [2] (setting [7]); 100% (active) in experiment [2] (setting [8]); 99.3% (active) in experiment [2] (at 50.0 µM). In addition, the growth inhibition is -4% in experiment [3] (setting [7]); 100% (active) in experiment [3] (setting [8]); 99.2% (active) in experiment [3] (at 50.0 µM); 14% in experiment [4] (setting [7]); 99% (active) in experiment [4] (setting [8]); 98.9% (active) in experiment [4] (at 50.0 µM). Besides, the growth inhibition in experiment [5] (setting [7]) was 10%; in experiment [5] (setting [8]) it was 100% (active); in experiment [5] (at 50.0 µM), 99.3% (active); in experiment [6] (setting [7]), 20%; in experiment [6] (setting [8]), 99% (active); in experiment [6] (at 50.0 µM), 99% (active).
On to `COC(=O)c1ccccc1C#Cc1ccccc1C(=O)OC`, for which the growth inhibition in experiment [1] (setting [7]) was -1%; in experiment [1] (setting [8]) it was -1%; in experiment [1] (at 50.0 µM), 66.8%; in experiment [2] (setting [7]), -2%; in experiment [2] (setting [8]), 2%; in experiment [2] (at 50.0 µM), 54.3%. For the same compound, the growth inhibition in experiment [3] (setting [7]) was -2%; in experiment [3] (setting [8]), 1%; in experiment [3] (at 50.0 µM), 89% (active); in experiment [4] (setting [7]), -2%; in experiment [4] (setting [8]), -7%; in experiment [4] (at 50.0 µM), 12.9%. Further, the growth inhibition in experiment [5] (setting [7]) is 3%; in experiment [5] (setting [8]), 4%; in experiment [5] (at 50.0 µM), 83.5% (active); in experiment [6] (setting [7]), -3%; in experiment [6] (setting [8]) it was -5%; in experiment [6] (at 50.0 µM) it was 50%.
